NCOA2 inhibitor: inhibition of GAL4-SRC2 driven luciferase reporter, primary screen, SRC2 inhibitor project, cell-based, luminescence. Nuclear receptor coactivator 2 (Homo sapiens), Q15596. HEK293 GAL4-SRC2 luciferase reporter. inhibition, % at 9 µM. 370,000 tested, 0.17% active. AID 651957, 2012;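 active means inhibition above the mean inhibition of all tested compounds plus 3 SD, set per campaign, cut at about 52% in these data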;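 further: 0% = DMSO treated cells and 100% = cells given Gossypol at 36 µM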
Target sequence (Q15596 whole entry, looked up, the tested form may be a part): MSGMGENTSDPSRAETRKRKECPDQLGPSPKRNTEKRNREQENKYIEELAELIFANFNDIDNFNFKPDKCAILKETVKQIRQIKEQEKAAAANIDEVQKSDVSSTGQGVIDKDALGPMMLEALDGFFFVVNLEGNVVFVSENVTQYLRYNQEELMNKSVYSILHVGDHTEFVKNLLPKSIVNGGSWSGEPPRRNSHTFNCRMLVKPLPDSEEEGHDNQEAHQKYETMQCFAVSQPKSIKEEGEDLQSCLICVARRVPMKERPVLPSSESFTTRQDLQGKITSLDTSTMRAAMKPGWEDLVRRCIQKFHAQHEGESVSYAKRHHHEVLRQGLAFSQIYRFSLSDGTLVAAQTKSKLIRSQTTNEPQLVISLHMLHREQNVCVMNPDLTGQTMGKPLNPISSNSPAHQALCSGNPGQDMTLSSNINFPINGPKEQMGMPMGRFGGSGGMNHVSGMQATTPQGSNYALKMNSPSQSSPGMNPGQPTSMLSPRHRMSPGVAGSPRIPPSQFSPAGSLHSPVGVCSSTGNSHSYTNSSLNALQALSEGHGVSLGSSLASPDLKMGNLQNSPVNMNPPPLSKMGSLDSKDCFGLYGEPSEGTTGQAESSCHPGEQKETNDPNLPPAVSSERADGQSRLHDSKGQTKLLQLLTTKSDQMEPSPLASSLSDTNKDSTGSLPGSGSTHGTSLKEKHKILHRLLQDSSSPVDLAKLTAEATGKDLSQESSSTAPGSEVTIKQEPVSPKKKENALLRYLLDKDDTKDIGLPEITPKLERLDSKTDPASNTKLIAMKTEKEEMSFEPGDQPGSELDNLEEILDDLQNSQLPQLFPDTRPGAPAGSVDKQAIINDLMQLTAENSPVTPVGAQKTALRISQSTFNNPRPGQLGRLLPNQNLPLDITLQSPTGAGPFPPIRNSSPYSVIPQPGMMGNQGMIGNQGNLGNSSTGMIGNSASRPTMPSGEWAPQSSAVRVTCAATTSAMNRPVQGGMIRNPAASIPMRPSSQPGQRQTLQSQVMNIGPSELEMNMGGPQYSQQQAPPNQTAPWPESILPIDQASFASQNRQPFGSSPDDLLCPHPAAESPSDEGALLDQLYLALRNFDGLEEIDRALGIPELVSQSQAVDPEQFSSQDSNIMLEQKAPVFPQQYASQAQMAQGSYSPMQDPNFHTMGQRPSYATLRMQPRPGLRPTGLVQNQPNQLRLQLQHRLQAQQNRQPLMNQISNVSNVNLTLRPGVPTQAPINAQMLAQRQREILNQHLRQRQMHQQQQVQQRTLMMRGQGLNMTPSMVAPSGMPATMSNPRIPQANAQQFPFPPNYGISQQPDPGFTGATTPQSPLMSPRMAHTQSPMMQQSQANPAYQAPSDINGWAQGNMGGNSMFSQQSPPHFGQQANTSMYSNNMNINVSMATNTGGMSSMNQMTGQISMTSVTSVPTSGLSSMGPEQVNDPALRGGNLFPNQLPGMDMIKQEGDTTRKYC
SRC3 inh: SRC3 coactivator transcriptional activity inhibitors, primary screen, cell-based, luminescence | Nuclear receptor coactivator 3 (Homo sapiens), Q9Y6Q9 | HEK293 GAL4-SRC3 luciferase reporter | inhibition, % at 3.6 µM | 360,000 tested, 0.17% active;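 active means inhibition above a per-campaign cutoff, the mean of all compounds plus 3 SD, cut at about 60% in these data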;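 further: 0% = DMSO-treated cells and 100% = gossypol-treated cells at 36 µM; higher means less SRC3-driven luciferase light from the GAL4 reporter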
NR5A2 inv ag: LRH-1 (NR5A2) inverse agonists, primary screen, cell-based, luminescence, HEK293T, StAR-luciferase reporter; AID 602396, 2012; inhibition, % at 3.6 µM; 360,000 tested, 0.13% active; Nuclear receptor subfamily 5 group A member 2 (Homo sapiens), O00482; LRH-1 transfected, 24 h;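 active means inhibition above the mean inhibition of all tested compounds plus 3 SD, cut at about 73% in these data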;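 further: 0% = DMSO wells and 100% = reporter-only cells lacking LRH-1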
NR2F2 inh: NR2F2 transcriptional activity inhibitors, primary screen, cell-based, luciferase reporter, HEK293T, luminescence. COUP transcription factor 2 (Homo sapiens), P24468. HEK293T NGFI-A luciferase reporter. inhibition, % at 8.6 µM. 370,000 tested, 0.7% active. AID 686940, 2013;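 active means inhibition above a per-plate cutoff, mean inhibition of test wells between control levels plus 3 SD, cut at about 38% in these data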;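 further: cells cotransfected with COUP-TFII expression vector driving the NGFI-A reporter; 0% = median of COUP-TF2 test wells and 100% = reporter-only cells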
SRC1 inh: SRC1 coactivator transcriptional activity inhibitors, primary screen, cell-based, luminescence. 360,000 tested, 0.12% active. inhibition, % at 3.6 µM. Nuclear receptor coactivator 1 (Homo sapiens), Q15788. HEK293 GAL4-SRC1 luciferase reporter;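 active means inhibition above the campaign mean plus 3 SD, with each screening campaign given its own cutoff, cut at about 60% in these data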;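 further: 0% = DMSO treated cells and 100% = gossypol at 36 µM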
Gal4-VP16 ctr: Gal4-VP16 luciferase reporter inhibitors, counter-screen for COUP-TFII antagonist project, cell-based, luminescence, HEK293; AID 687007, 2013; inhibition, % at 8.5 µM; 2,500 tested, 25% active; shares compounds with NR2F2 inh; in the data active means inhibition above about 13%
NR2F2 inh conf: NR2F2 transcriptional activity inhibitors, confirmation, cell-based, luciferase reporter, HEK293, triplicate; shares compounds with NR2F2 inh; HEK293 NGFI-A luciferase reporter, luminescence; inhibition, % at 8.5 µM; 2,500 tested, 45% active; AID 687008, 2013;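 active means mean inhibition over three repeats above a set limit taken from the earlier primary screen, cut at about 38% in these data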;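 further: 100% = cells given the luciferase reporter alone without the COUP-TF2 vector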
An asterisk follows results filed as active; · = no result given. This is a sample that favours compounds with a hit; in the whole collection about 0.81% have one here.

SMILES	NCOA2 inhibitor	SRC3 inh	NR5A2 inv ag	NR2F2 inh	SRC1 inh	Gal4-VP16 ctr	NR2F2 inh conf
Cc1ccc2[nH]cc(/C=C/c3cc[n+](C)cc3)c2c1	-6	57	67	43*	39	7	32
CC(C)(C)c1ccc(CNc2nc(-c3ccccn3)nnc2-c2ccccc2)cc1	·	·	·	49*	·	9	16
Cc1cc(C)n(CC(=O)N/N=C/c2ccco2)n1	-16	3	6	8	0	·	·
Cc1cccc(Oc2ccc(NC(=O)c3ccccc3C(=O)O)cc2)c1C	-38	-8	22	25	-29	·	·
CC(=O)Nc1ccc(SCC(=O)c2cc(C)n(-c3ccccc3F)c2C)cc1	39	52	55	67*	41	35*	64*
COc1ccc(-c2nonc2NC(=O)c2oc3ccccc3c2C)cc1OC	-3	-5	15	-14	-6	·	·
CCc1ccc(CN2CCN(C(=O)c3cccc(OC)c3OC)CC2)cc1	13	10	23	54*	22	-6	40*
Cc1nnc(SCC(=O)NC2CCCCC2C)s1 (centres undefined)	-6	4	10	11	5	·	·
COC(=O)CC1=C(C(=O)OC)C(c2ccncc2)C(C#N)=C(N)O1 (centres undefined)	8	4	0	2	-21	·	·
Cc1ccc2nc(C)c3c(c2c1)OC(C(C)(Cl)Br)C3 (centres undefined)	20	-6	5	16	10	·	·
Cc1nn(C)cc1CNC(=O)CCC(=O)O	-16	-20	0	-5	0	·	·
CCC1CCCCN1C(=O)c1nn2cccnc2c1Cl (centres undefined)	-33	18	-1	3	13	·	·
CC(Sc1ccc(Br)cc1)C(N)=O (centres undefined)	10	-9	-3	5	-1	·	·
COC(=O)[C@]12CCCCC=C1N(CCc1ccc(OC)c(OC)c1)C(=O)[C@H](CC(=O)NCc1cccc3ccccc13)C2	-38	·	-7	8	·	·	·
COc1ccc(-n2c(C)c(C(C)=O)c3cc(O)ccc32)cc1	48	59	8	44*	68*	10	18
O=c1c2ccccc2nc2n1C(CSCc1ccc(Cl)cc1)CS2 (centres undefined)	23	8	4	42*	18	2	14
CCn1c(/C=C/c2c[nH]c3ccccc23)nc2ccccc2c1=O	-13	-92	-95	-46	-104	·	·
C=CCN(C(=O)CSc1nc2[nH]ncc2c(=O)n1-c1ccccc1OC)c1ccccc1	17	2	-9	42*	-10	-6	-3
CC(C)(C)NS(=O)(=O)c1ccc(OCC(=O)NCc2ccco2)cc1	6	17	-8	-3	7	·	·
COC1C=CC=C(C)C(=O)NC2=CC(=O)C(N)=C(CC(C)CC(OC)C(O)C(C)C=C(C)C1OC(N)=O)C2=O (centres undefined)	19	75*	86*	55*	72*	61*	75*
COc1ccc(-n2ncc3c(N4CCC(C(N)=O)CC4)ncnc32)cc1	-56	-111	-113	-33	-102	·	·
COc1ccc(CN(C)C(=O)c2cc(-c3ccccc3)nc3ccc(C)cc23)c(OC)c1	13	-26	-3	29	10	·	·
Cc1ccc(CNC(=O)c2cc3c(C)nc4ccccc4c3o2)cc1	14	9	33	48*	0	3	25
O=c1c2ccccc2sc2ccc(C#CC3(O)CCCCC3)cc12	85*	93*	91*	96*	93*	90*	105*
Cc1cccc(-n2ncc3c2CCCC3NC(=O)c2cccs2)c1C (centres undefined)	5	7	-4	44*	3	-2	25
SMILES	NCOA2 inhibitor	SRC3 inh	NR5A2 inv ag	NR2F2 inh	SRC1 inh	Gal4-VP16 ctr	NR2F2 inh conf
CCN(CC)S(=O)(=O)c1cc(NC(=O)C2CC(=O)N(Cc3ccccc3)C2)ccc1Cl (centres undefined)	12	20	16	53*	5	1	25
COC(=O)c1ccccc1NS(C)(=O)=O	8	10	20	103*	-1	-3	-6
Cc1oc(-c2ccc3c(c2)OCCO3)cc1C(=O)O	74*	29	14	52*	18	-124	10
COc1ccc2c(c1)c(C(C)=O)c(C)n2CCc1ccccc1	13	28	17	53*	19	4	23
CC(=O)c1cccc(NS(=O)(=O)c2ccc(NC(=O)N3CCCCC3)cc2)c1	24	32	39	56*	14	14*	44*
COc1cc(C(=O)NCc2cccnc2)ccc1OCC(=O)Nc1cccc(C(F)(F)F)c1	31	1	26	30	11	·	·
Cc1cc(/C=N/n2cnnc2)c(C)n1-c1ccc(OCc2ccc(Cl)cc2)cc1	30	23	44	68*	16	41*	88*
COc1cc(OC)cc(-c2cc3nc(C)c(CCC(=O)NC(C)CCc4ccco4)c(C)n3n2)c1 (centres undefined)	32	12	-3	26	-2	·	·
Cc1cc(=O)oc2cc(NC(=O)c3c(Cl)cnn3C)ccc12	-31	-46	-34	-10	-15	·	·
O=C(Cn1cnc2c(nnn2Cc2ccc(Cl)cc2)c1=O)OCc1ccccc1	-11	9	-7	-6	7	·	·
O=C(Nc1cccnc1)c1ccc(CN2CCc3ccccc3C2)cc1	25	-20	8	42*	2	-14	10
O=C(Nc1ccc2c(c1)OCCO2)C(c1cc2ccccc2o1)N1CCN(c2ccc(F)cc2)CC1 (centres undefined)	39	31	35	39*	28	-29	1
Cc1onc(-c2ccccc2Cl)c1C(=O)Nc1ccc(F)c(F)c1	-12	17	23	2	15	·	·
Cc1c(C)c2cc(Cl)c(OCC(=O)Nc3ccccn3)cc2oc1=O	-13	-28	-12	-18	-11	·	·
C[C@@H]1CN(Cc2nnnn2CC(=O)NCCCn2cccn2)C[C@H](C)O1	4	8	21	-8	-13	·	·
CCOc1ccc(S(=O)(=O)Nc2cnc3ccccc3c2)cc1	17	22	14	43*	13	-3	30
